Source: PubChem BioAssay (EPA / NIEHS)
Results filed as inconclusive are left out. Calls of active or inactive are those of the source. The calls were made as follows: active = hit-call score of the fitted dose curve at least 0.9, where 1 is the maximum; inconclusive = response in the unintended direction; inactive = score below 0.9.

target: Glucocorticoid receptor (Homo sapiens) (UniProt P04150); experiment: ATG_GR_TRANS: Attagene TRANS-FACTORIAL HepG2 Assay for human Glucocorticoid Receptor (GR) (AID 2282978); settings: HepG2 Attagene TRANS GR reporter, mRNA transcription;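 also: activators score as hits since higher reporter transcript over DMSO is fitted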
Sequence (P04150 whole entry, looked up, the tested form may be a part): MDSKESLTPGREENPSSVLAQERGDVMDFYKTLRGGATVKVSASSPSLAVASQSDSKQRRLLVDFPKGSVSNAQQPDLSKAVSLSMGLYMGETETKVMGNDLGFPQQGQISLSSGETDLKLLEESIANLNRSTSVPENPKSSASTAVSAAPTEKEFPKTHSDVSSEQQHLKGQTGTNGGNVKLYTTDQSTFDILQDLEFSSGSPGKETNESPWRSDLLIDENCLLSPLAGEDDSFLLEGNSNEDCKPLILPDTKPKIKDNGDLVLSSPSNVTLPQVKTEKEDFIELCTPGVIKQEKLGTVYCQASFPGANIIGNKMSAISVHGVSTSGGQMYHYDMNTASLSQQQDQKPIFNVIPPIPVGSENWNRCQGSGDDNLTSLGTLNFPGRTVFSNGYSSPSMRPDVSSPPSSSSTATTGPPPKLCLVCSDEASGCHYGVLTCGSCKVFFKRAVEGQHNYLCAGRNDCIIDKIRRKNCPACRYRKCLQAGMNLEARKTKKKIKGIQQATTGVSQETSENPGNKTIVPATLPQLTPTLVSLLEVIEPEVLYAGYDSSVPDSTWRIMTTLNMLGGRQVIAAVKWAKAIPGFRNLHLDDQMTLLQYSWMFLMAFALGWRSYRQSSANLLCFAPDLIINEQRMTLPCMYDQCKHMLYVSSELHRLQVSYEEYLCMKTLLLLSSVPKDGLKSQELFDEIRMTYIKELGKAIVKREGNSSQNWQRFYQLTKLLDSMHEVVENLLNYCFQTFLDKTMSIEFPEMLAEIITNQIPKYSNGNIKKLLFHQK
How it was run: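 Transient MRTU transfection of HepG2 (GAL4-UAS reporters, exogenous NR-GAL4 chimeras), 24 h dosing. Readout: reporter transcript via RT-PCR + capillary electrophoresis fluorescence. Positive direction vs DMSO baseline.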

**Q.** `CCc1cnc(C2=NC(C)(C(C)C)C(=O)N2)c(C(=O)O)c1` (stereo not drawn) was tested. Which outcome did it give?
**A.** inactive

**Q.** With `COP(=O)(NC(C)=O)SC` (stereo not drawn) as the molecule, how does the outcome read?
**A.** inactive

**Q.** How did the outcome turn out when `CCOP(=S)(OCC)Oc1cc(C)nc(C(C)C)n1` was run?
**A.** inactive

**Q.** For `CCOC(=O)CC(SP(=O)(OC)OC)C(=O)OCC` (stereo not drawn), which outcome is on record?
**A.** inactive

**Q.** For `CC(Oc1cccc(Cl)c1)C(=O)O` (stereo not drawn), which outcome is on record?
**A.** inactive

**Q.** Which outcome does the source give for `CCOP(=S)(OCC)Oc1ccc([N+](=O)[O-])cc1` here?
**A.** inactive

**Q.** How did the outcome turn out when `O=C(O)c1cc(Oc2ccc(C(F)(F)F)cc2Cl)ccc1[N+](=O)[O-]` was run?
**A.** inactive

**Q.** With `CCCOc1nn(C(=O)NS(=O)(=O)c2ccccc2C(=O)OC)c(=O)n1C` as the molecule, how does the outcome read?
**A.** inactive

**Q.** `COP(=O)(OC)SCn1c(=O)oc2cc(Cl)cnc21` was tested. Which outcome did it give?
**A.** inactive

**Q.** Which outcome does the source give for `CCc1cccc(CC)c1N(COC)C(=O)CCl` here?
**A.** inactive

**Q.** For `CNc1cnn(-c2cccc(C(F)(F)F)c2)c(=O)c1Cl`, which outcome is on record?
**A.** inactive

**Q.** With `CCNc1nc(Cl)nc(NC(C)(C)C#N)n1` as the molecule, how does the outcome read?
**A.** inactive

target: Bile acid receptor (Homo sapiens) (UniProt Q96RI1); experiment: ATG_FXR_TRANS: Attagene TRANS-FACTORIAL HepG2 Assay for Farnesoid X Receptor (FXR) (AID 2282979); settings: HepG2 Attagene TRANS FXR-GAL4 reporter transcription;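 also: hits raise reporter mRNA above DMSO so AC50 marks FXR activation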
Sequence (Q96RI1 whole entry, looked up, the tested form may be a part): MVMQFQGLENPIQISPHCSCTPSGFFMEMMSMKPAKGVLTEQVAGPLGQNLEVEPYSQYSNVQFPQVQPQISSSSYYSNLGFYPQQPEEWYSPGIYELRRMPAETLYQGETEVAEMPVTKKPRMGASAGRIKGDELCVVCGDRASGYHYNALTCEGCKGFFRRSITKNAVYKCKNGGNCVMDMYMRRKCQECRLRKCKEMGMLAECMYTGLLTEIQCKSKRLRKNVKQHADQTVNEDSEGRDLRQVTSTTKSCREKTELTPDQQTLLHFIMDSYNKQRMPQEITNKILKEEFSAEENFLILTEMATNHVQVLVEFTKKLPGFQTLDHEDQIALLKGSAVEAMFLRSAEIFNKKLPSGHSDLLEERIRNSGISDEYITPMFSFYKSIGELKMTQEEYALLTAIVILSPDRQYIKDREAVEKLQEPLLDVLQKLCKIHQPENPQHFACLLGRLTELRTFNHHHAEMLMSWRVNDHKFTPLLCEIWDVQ
How it was run: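 HepG2 cells were transiently transfected with GAL4-UAS reporters driven by chimeric NR-Gal4 proteins and dosed for 24 h. Reporter mRNA was quantified by RT-PCR, fluorescent labelling, HpaI digestion and capillary electrophoresis, with gain of signal scored versus DMSO.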

**Q.** With `CCC(CC)Nc1c([N+](=O)[O-])cc(C)c(C)c1[N+](=O)[O-]` as the molecule, how does the outcome read?
**A.** inactive

**Q.** With `CNC(=O)Oc1cccc2c1OC(C)(C)O2` as the molecule, how does the outcome read?
**A.** inactive

**Q.** Which outcome does the source give for `Cc1cc(C2CC2)nc(Nc2ccccc2)n1` here?
**A.** inactive

**Q.** `CCCSP(=O)(OCC)Oc1ccc(Br)cc1Cl` (stereo not drawn) was tested. Which outcome did it give?
**A.** inactive

target: Oxysterols receptor LXR-alpha (Homo sapiens) (UniProt Q13133); experiment: ATG_LXRa_TRANS: Attagene TRANS-FACTORIAL HepG2 Assay for human Liver X Receptor alpha (LXRa) (AID 2282980); settings: HepG2 Attagene TRANS reporter, LXRa transactivation
Sequence (Q13133 whole entry, looked up, the tested form may be a part): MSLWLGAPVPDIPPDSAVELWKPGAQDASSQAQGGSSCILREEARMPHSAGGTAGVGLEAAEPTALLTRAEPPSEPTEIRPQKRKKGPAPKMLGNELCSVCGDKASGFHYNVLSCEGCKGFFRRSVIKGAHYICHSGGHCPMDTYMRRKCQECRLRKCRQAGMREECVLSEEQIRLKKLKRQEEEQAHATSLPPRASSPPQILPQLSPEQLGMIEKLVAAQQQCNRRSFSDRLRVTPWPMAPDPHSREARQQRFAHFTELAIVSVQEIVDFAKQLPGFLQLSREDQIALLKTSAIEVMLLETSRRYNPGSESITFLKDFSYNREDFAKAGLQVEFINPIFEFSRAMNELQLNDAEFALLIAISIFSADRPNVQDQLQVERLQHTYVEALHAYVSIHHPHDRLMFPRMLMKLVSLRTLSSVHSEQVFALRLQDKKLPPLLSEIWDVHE
How it was run: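 HepG2 cells transiently transfected with GAL4-UAS reporter units for chimeric NR-Gal4 proteins, exposed to chemicals for 24 h. Reporter mRNA quantified by RT-PCR and capillary electrophoresis; gain of signal fitted relative to DMSO.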

**Q.** For `O=c1ccc(=O)[nH][nH]1`, which outcome is on record?
**A.** inactive

**Q.** With `CNC(=O)Oc1cccc2c1OC(C)(C)O2` as the molecule, how does the outcome read?
**A.** inactive

**Q.** `C#CC(C)(C)NC(=O)c1cc(Cl)cc(Cl)c1` was tested. Which outcome did it give?
**A.** inactive

target: Oxysterols receptor LXR-beta (Homo sapiens) (UniProt P55055); experiment: ATG_LXRb_TRANS: Attagene TRANS-FACTORIAL HepG2 Assay for human Liver X Receptor beta (LXRb) (AID 2282981); settings: HepG2 Attagene TRANS GAL4-LXRb reporter, mRNA
Sequence (P55055 whole entry, looked up, the tested form may be a part): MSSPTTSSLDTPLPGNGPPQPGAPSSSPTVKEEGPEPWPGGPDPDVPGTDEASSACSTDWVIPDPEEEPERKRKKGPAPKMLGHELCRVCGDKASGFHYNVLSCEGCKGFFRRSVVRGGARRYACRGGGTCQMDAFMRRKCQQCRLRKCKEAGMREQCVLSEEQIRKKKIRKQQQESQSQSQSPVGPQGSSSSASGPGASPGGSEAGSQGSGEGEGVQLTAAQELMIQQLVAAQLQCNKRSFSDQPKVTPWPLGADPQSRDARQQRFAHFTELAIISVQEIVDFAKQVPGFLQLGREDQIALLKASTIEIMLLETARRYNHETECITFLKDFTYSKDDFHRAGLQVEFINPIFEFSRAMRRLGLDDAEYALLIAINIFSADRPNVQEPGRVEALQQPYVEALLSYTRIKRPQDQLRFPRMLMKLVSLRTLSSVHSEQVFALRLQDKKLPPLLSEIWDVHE
How it was run: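 Readout: fluorescent reporter mRNA fragments resolved by capillary electrophoresis after RT-PCR. System: transiently transfected human HepG2, exogenous LXRb-Gal4 chimera driving GAL4-UAS reporter, 24 h dosing. Activity fitted upward against DMSO baseline.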

**Q.** With `CCc1cnc(C2=NC(C)(C(C)C)C(=O)N2)c(C(=O)O)c1` (stereo not drawn) as the molecule, how does the outcome read?
**A.** inactive

**Q.** How did the outcome turn out when `CSc1nnc(C(C)(C)C)c(=O)n1N` was run?
**A.** inactive

**Q.** For `S=C1NCCN1`, which outcome is on record?
**A.** inactive

**Q.** Which outcome does the source give for `O=c1ccc(=O)[nH][nH]1` here?
**A.** inactive

**Q.** How did the outcome turn out when `COP(=O)(NC(C)=O)SC` (stereo not drawn) was run?
**A.** inactive

**Q.** Which outcome does the source give for `CCOP(=S)(OCC)Oc1cc(C)nc(C(C)C)n1` here?
**A.** inactive

**Q.** How did the outcome turn out when `CCOC(=O)CC(SP(=O)(OC)OC)C(=O)OCC` (stereo not drawn) was run?
**A.** inactive

**Q.** `CC(Oc1cccc(Cl)c1)C(=O)O` (stereo not drawn) was tested. Which outcome did it give?
**A.** inactive

**Q.** With `CCOP(=S)(OCC)SCCSCC` as the molecule, how does the outcome read?
**A.** inactive

**Q.** `CSc1nc(NC(C)C)nc(NC(C)C)n1` was tested. Which outcome did it give?
**A.** inactive

**Q.** Which outcome does the source give for `CCC(CC)Nc1c([N+](=O)[O-])cc(C)c(C)c1[N+](=O)[O-]` here?
**A.** inactive

**Q.** How did the outcome turn out when `CON=C(C(=O)OC)c1ccccc1CON=C(C)c1cccc(C(F)(F)F)c1` was run?
**A.** inactive

**Q.** How did the outcome turn out when `CNC(=O)Oc1cccc2c1OC(C)(C)O2` was run?
**A.** inactive

**Q.** How did the outcome turn out when `CN(C)NC(=O)CCC(=O)O` was run?
**A.** inactive

**Q.** For `Cc1cc(C2CC2)nc(Nc2ccccc2)n1`, which outcome is on record?
**A.** inactive

**Q.** `C#CC(C)(C)NC(=O)c1cc(Cl)cc(Cl)c1` was tested. Which outcome did it give?
**A.** inactive

**Q.** For `CC(=NC#N)N(C)Cc1ccc(Cl)nc1`, which outcome is on record?
**A.** inactive

**Q.** Which outcome does the source give for `CCOP(=S)(OCC)Oc1ccc([N+](=O)[O-])cc1` here?
**A.** inactive

**Q.** `O=C(O)c1cc(Oc2ccc(C(F)(F)F)cc2Cl)ccc1[N+](=O)[O-]` was tested. Which outcome did it give?
**A.** inactive

**Q.** For `CCCOc1nn(C(=O)NS(=O)(=O)c2ccccc2C(=O)OC)c(=O)n1C`, which outcome is on record?
**A.** inactive

**Q.** With `CCOP(=O)(SC(C)CC)N1CCSC1=O` (stereo not drawn) as the molecule, how does the outcome read?
**A.** inactive

**Q.** How did the outcome turn out when `COP(=O)(OC)SCn1c(=O)oc2cc(Cl)cnc21` was run?
**A.** inactive

**Q.** With `CCCSP(=O)(OCC)Oc1ccc(Br)cc1Cl` (stereo not drawn) as the molecule, how does the outcome read?
**A.** inactive

**Q.** Which outcome does the source give for `CCc1cccc(CC)c1N(COC)C(=O)CCl` here?
**A.** inactive

**Q.** With `FC(F)C(F)(F)OCC(Cn1cncn1)c1ccc(Cl)cc1Cl` (stereo not drawn) as the molecule, how does the outcome read?
**A.** inactive

**Q.** How did the outcome turn out when `C[Si](Cn1cncn1)(c1ccc(F)cc1)c1ccc(F)cc1` was run?
**A.** inactive

**Q.** For `CNc1cnn(-c2cccc(C(F)(F)F)c2)c(=O)c1Cl`, which outcome is on record?
**A.** inactive

**Q.** Which outcome does the source give for `CN(C)C(=O)Nc1cccc(C(F)(F)F)c1` here?
**A.** inactive

**Q.** `CC(C)N(C(=O)SCC(Cl)=C(Cl)Cl)C(C)C` was tested. Which AC50 did it give?
**A.** 20.1 µM (active)

**Q.** For `CCNc1nc(Cl)nc(NC(C)(C)C#N)n1`, which outcome is on record?
**A.** inactive

**Q.** For `CC[C@H](C)[C@H]1O[C@]2(C=C[C@@H]1C)C[C@@H]1C[C@@H](C/C=C(\C)[C@@H](O[C@H]3C[C@H](OC)[C@@H](O[C@H]4C[C@H](OC)[C@@H](NC)[C@H](C)O4)[C@H](C)O3)[C@@H](C)/C=C/C=C3\CO[C@@H]4[C@H](O)C(C)=C[C@@H](C(=O)O1)[C@]34O)O2`, which outcome is on record?
**A.** inactive

**Q.** Which outcome does the source give for `C[N+]1(C)CCCCC1` here?
**A.** inactive

**Q.** How did the outcome turn out when `CCCCOC(=O)c1ccccc1C(=O)O` was run?
**A.** inactive

**Q.** Which outcome does the source give for `CC(C1CC1)C(O)(Cn1cncn1)c1ccc(Cl)cc1` (stereo not drawn) here?
**A.** inactive

target: Hepatocyte nuclear factor 4-alpha (Homo sapiens) (UniProt P41235); experiment: ATG_HNF4a_TRANS: Attagene TRANS-FACTORIAL HepG2 Assay for human Hepatocyte Nuclear Factor 4 alpha (HNF4a) (AID 2282982); settings: HepG2 HNF4a transactivation reporter, mRNA readout
Sequence (P41235 whole entry, looked up): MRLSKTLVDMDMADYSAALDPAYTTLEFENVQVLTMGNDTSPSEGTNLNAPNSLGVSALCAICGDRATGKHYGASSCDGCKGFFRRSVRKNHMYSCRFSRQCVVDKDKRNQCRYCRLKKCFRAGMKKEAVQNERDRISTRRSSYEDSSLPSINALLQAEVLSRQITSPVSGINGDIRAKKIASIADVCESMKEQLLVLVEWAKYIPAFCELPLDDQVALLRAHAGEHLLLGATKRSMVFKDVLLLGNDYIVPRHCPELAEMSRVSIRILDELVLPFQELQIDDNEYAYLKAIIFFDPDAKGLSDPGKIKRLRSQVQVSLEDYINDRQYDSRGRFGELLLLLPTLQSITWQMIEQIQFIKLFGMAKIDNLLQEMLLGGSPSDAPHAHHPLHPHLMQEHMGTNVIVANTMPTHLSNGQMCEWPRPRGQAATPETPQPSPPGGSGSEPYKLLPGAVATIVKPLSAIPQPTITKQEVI
How it was run: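 Transient MRTU transfection of HepG2, 24 h dosing. Readout: reporter mRNA via RT-PCR + capillary electrophoresis, fluorescence; activity fit upward relative to DMSO control.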

**Q.** With `CSc1nnc(C(C)(C)C)c(=O)n1N` as the molecule, how does the outcome read?
**A.** inactive

**Q.** `CC(C)[C@H](C(=O)O[C@H](C#N)c1cccc(Oc2ccccc2)c1)c1ccc(Cl)cc1` was tested. Which outcome did it give?
**A.** inactive

**Q.** With `S=C1NCCN1` as the molecule, how does the outcome read?
**A.** inactive

**Q.** `O=c1ccc(=O)[nH][nH]1` was tested. Which outcome did it give?
**A.** inactive

**Q.** With `COP(=O)(NC(C)=O)SC` (stereo not drawn) as the molecule, how does the outcome read?
**A.** inactive

**Q.** Which outcome does the source give for `CCOP(=S)(OCC)SCCSCC` here?
**A.** inactive

**Q.** How did the outcome turn out when `CON=C(C(=O)OC)c1ccccc1CON=C(C)c1cccc(C(F)(F)F)c1` was run?
**A.** inactive

**Q.** How did the outcome turn out when `Cc1cc(C2CC2)nc(Nc2ccccc2)n1` was run?
**A.** inactive

**Q.** With `CC(=NC#N)N(C)Cc1ccc(Cl)nc1` as the molecule, how does the outcome read?
**A.** inactive

**Q.** Which outcome does the source give for `CCOP(=S)(OCC)Oc1ccc([N+](=O)[O-])cc1` here?
**A.** inactive

**Q.** Which outcome does the source give for `O=C(O)c1cc(Oc2ccc(C(F)(F)F)cc2Cl)ccc1[N+](=O)[O-]` here?
**A.** inactive

**Q.** `CCCOc1nn(C(=O)NS(=O)(=O)c2ccccc2C(=O)OC)c(=O)n1C` was tested. Which outcome did it give?
**A.** inactive

**Q.** For `CCOP(=O)(SC(C)CC)N1CCSC1=O` (stereo not drawn), which outcome is on record?
**A.** inactive

**Q.** For `CCc1cccc(CC)c1N(COC)C(=O)CCl`, which outcome is on record?
**A.** inactive

**Q.** Which outcome does the source give for `C[Si](Cn1cncn1)(c1ccc(F)cc1)c1ccc(F)cc1` here?
**A.** inactive

**Q.** `CC(C)N(C(=O)SCC(Cl)=C(Cl)Cl)C(C)C` was tested. Which outcome did it give?
**A.** inactive

**Q.** How did the outcome turn out when `CCNc1nc(Cl)nc(NC(C)(C)C#N)n1` was run?
**A.** inactive

**Q.** For `CC[C@H](C)[C@H]1O[C@]2(C=C[C@@H]1C)C[C@@H]1C[C@@H](C/C=C(\C)[C@@H](O[C@H]3C[C@H](OC)[C@@H](O[C@H]4C[C@H](OC)[C@@H](NC)[C@H](C)O4)[C@H](C)O3)[C@@H](C)/C=C/C=C3\CO[C@@H]4[C@H](O)C(C)=C[C@@H](C(=O)O1)[C@]34O)O2`, which outcome is on record?
**A.** inactive

**Q.** `C[N+]1(C)CCCCC1` was tested. Which outcome did it give?
**A.** inactive

**Q.** `CCCCOC(=O)c1ccccc1C(=O)O` was tested. Which outcome did it give?
**A.** inactive
